These results are taken from PubChem BioAssay (NCI).

The structures appear in SMILES notation. The panel holds about 83,000 compounds, 20% with a hit somewhere; the sample as a whole holds those more often.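 Each cell line was grown in a 96-well plate and treated with one concentration of compound for 48 hours. Values below 10 were considered active.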 Values without a mark were called inactive. Calls of active or inactive are those of the source.

Some test systems named below: DU-145 prostate; K-562 leukemia; MALME-3M melanoma; MDA-MB-231 breast; RXF 393 renal; SF-268 CNS; SF-295 CNS; SF-539 CNS; UACC-257 melanoma; M14 melanoma; HCT-15 colon; HT29 colon; SNB-75 CNS; SNB-19 CNS; U251 CNS; PC-3 prostate; SK-MEL-5 melanoma; UACC-62 melanoma; LOX IMVI melanoma; SK-MEL-28 melanoma.
What all share (experiment): NCI-60 one-dose screen, 48 h (100 = growth as untreated, 0 = no growth, -100 = all killed)
Conditions in all cases: 10 µM unless noted

With `C[C@H]1[C@H]2C3=CC[C@@H]4[C@@]5(C)C/C(=C/c6ccncc6)C(=O)C(C)(C)[C@@H]5CC[C@@]4(C)[C@]3(C)CC[C@@]2(C(=O)N2CCN(C)CC2)CC[C@@H]1C`, the growth was 89.3% with DU-145 prostate; 40.2% with K-562 leukemia; 102% in the test with MALME-3M melanoma; 81.4% with MDA-MB-231 breast; 83.8% in the test with RXF 393 renal; 82.4% in the test with SF-268 CNS. The growth was 87.7% in the test on SF-295 CNS; 83.2% with SF-539 CNS; 83.6% with UACC-257 melanoma; 65.7% in the test with M14 melanoma; 66% with HCT-15 colon; 46.9% in the test with HT29 colon. Also, the growth was 76.3% in the test with SNB-75 CNS; 78.2% in the test on SNB-19 CNS; 68.8% in the test on U251 CNS; 33.9% in the test with PC-3 prostate; 87.7% in the test on SK-MEL-5 melanoma; 80.2% in the test on UACC-62 melanoma. Also, the growth with LOX IMVI melanoma was 84.3%; in the test with SK-MEL-28 melanoma, 101%.

In the case of `C=C1C(=O)O[C@H]2[C@H]1CC/C(COC(=O)NCc1ccc(Cn3c(=O)sn(CCCCl)c3=O)cc1)=C\CC[C@@]1(C)O[C@@H]21`, the growth in the test on DU-145 prostate is 8.01% (active); in the test on K-562 leukemia it was 0.0582% (active); in the test with MALME-3M melanoma, -57.1% (active); with MDA-MB-231 breast it was 14.4%; with RXF 393 renal, -76.7% (active); in the test on SF-268 CNS, 44.5%. Moreover, the growth in the test on SF-295 CNS is 101%; in the test with SF-539 CNS, -7.17% (active); in the test with UACC-257 melanoma, 10.4%; in the test with M14 melanoma, 5.43% (active); with HCT-15 colon it was 8.02% (active); in the test on HT29 colon, -30.2% (active). In addition, the growth in the test with SNB-75 CNS was 70.2%; with SNB-19 CNS, 76.1%; with U251 CNS, 57.7%; with PC-3 prostate, 67.1%; with SK-MEL-5 melanoma, 42.5%; in the test on UACC-62 melanoma, 26.8%. The growth in the test on LOX IMVI melanoma is -48.2% (active); in the test on SK-MEL-28 melanoma it was 28.1%.

Take `CCOC(=O)c1c(C)[nH]c(C(=O)CCC(=O)OC)c1C`: the growth in the test on DU-145 prostate is 100%; in the test on K-562 leukemia, 102%; with MALME-3M melanoma, 98.7%; in the test on MDA-MB-231 breast, 115%; with RXF 393 renal, 112%; with SF-268 CNS, 98.3%. In addition, the growth in the test with SF-295 CNS was 91.8%; in the test with SF-539 CNS, 100%; in the test on UACC-257 melanoma, 112%; in the test with M14 melanoma, 97.5%; with HCT-15 colon, 92.4%; in the test on HT29 colon it was 86.7%. Also, the growth in the test on SNB-75 CNS is 106%; with SNB-19 CNS it was 106%; with U251 CNS, 99.9%; with PC-3 prostate it was 81.2%; with SK-MEL-5 melanoma it was 106%; with UACC-62 melanoma, 101%. Besides, the growth in the test on LOX IMVI melanoma is 103%; with SK-MEL-28 melanoma it was 111%.

With `CCCCCCCSc1ccc(C(=O)O)cc1`, the growth in the test with DU-145 prostate was 119%; with K-562 leukemia, 105%; in the test with MALME-3M melanoma, 111%; with MDA-MB-231 breast it was 112%; with RXF 393 renal, 94.4%; in the test with SF-268 CNS, 109%. Also, the growth in the test on SF-295 CNS was 94.3%; with SF-539 CNS, 99.7%; with UACC-257 melanoma, 95.8%; with M14 melanoma, 113%; in the test with HCT-15 colon it was 111%; in the test with HT29 colon, 112%. Also, the growth with SNB-75 CNS is 71.2%; in the test on SNB-19 CNS, 95.4%; with U251 CNS, 95.1%; with PC-3 prostate it was 99.9%; in the test on SK-MEL-5 melanoma it was 108%; with UACC-62 melanoma it was 98.6%. Besides, the results for the growth in the test on LOX IMVI melanoma and in the test on SK-MEL-28 melanoma were 103% and 105%, respectively.

Take `CC(C)OC(=O)OCOP(=O)(OCOC(=O)OC(C)C)C1CCCN(O)C1=O` (stereo not given): the growth in the test with DU-145 prostate is 52.5%; in the test with K-562 leukemia, 30.3%; with MALME-3M melanoma it was 41.1%; in the test on MDA-MB-231 breast, 21.8%; with RXF 393 renal, 8.56% (active); in the test with SF-268 CNS, 26.5%. Moreover, the growth in the test on SF-295 CNS is 62.8%; with SF-539 CNS it was 75.5%; in the test with UACC-257 melanoma it was 55.2%; in the test with M14 melanoma, 44.4%; with HCT-15 colon it was 33.4%; in the test on HT29 colon, 5.87% (active). Further, the growth is 57.6% in the test with SNB-75 CNS; 21.5% in the test on SNB-19 CNS; 15.2% in the test on U251 CNS; 60.5% in the test with PC-3 prostate; 30.9% with SK-MEL-5 melanoma; 23.6% in the test with UACC-62 melanoma. The growth is 39% in the test on LOX IMVI melanoma and 15.2% in the test with SK-MEL-28 melanoma.

Take `O=c1cc(-c2ccc(OCc3ccccc3)cc2)oc2c(I)c(OCc3ccccc3)cc(OCc3ccccc3)c12`: the growth in the test on DU-145 prostate was 105%; in the test on K-562 leukemia, 84.3%; in the test with MALME-3M melanoma, 107%; with MDA-MB-231 breast, 110%; in the test on RXF 393 renal it was 139%; in the test on SF-268 CNS it was 99%. Besides, the growth was 99% with SF-295 CNS; 100% in the test on SF-539 CNS; 95.9% in the test on UACC-257 melanoma; 95.6% in the test on M14 melanoma; 104% with HCT-15 colon; 105% in the test on HT29 colon. The growth was 79.7% in the test on SNB-75 CNS; 104% in the test on SNB-19 CNS; 90.1% in the test on U251 CNS; 94.7% with PC-3 prostate; 85.1% in the test on SK-MEL-5 melanoma; 90.3% with UACC-62 melanoma. In addition, the growth was 101% with LOX IMVI melanoma and 107% in the test on SK-MEL-28 melanoma.

Consider `O=C1N/C(=N/O)S/C1=C/c1cn(-c2ccccc2)nc1-c1ccccc1`, for which the growth is 102% in the test with DU-145 prostate; 94.2% with K-562 leukemia; 141% with MALME-3M melanoma; 85.8% in the test on MDA-MB-231 breast; 95.6% with RXF 393 renal; 97.7% in the test on SF-268 CNS. The growth is 107% in the test with SF-295 CNS; 110% in the test on SF-539 CNS; 113% in the test on UACC-257 melanoma; 105% in the test with M14 melanoma; 86.5% in the test with HCT-15 colon; 112% in the test on HT29 colon. The growth with SNB-75 CNS was 70.6%; with SNB-19 CNS, 107%; in the test on U251 CNS, 97%; in the test on PC-3 prostate it was 89.3%; in the test with SK-MEL-5 melanoma, 102%; with UACC-62 melanoma it was 102%. Also, the results for the growth in the test on LOX IMVI melanoma and in the test with SK-MEL-28 melanoma were 68.6% and 113%, respectively.
